These results are taken from the supplement of paper PMC3898565.

Counter-ions that a name gives are not always drawn. ± gives the uncertainty stated by the source.
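Note: viable cell number estimated from Alamar Blue fluorescence read at 560/90, part of a single-dose primary screen of an FDA-approved drug library.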

In this experiment the test system is U87. As to the kind of experiment: cell viability relative to vehicle control; higher = less growth inhibition (less active). The note with it: 10 µM; 72 h.
Consider `CN=C(N)NCCC[C@H](N)C(=O)O` [L-Ornithine, N5-[imino(methylamino)methyl]-[CAS]], for which the cell viability – broadly, a read-out of living cells in per cent, often relative to untreated cells – turned out to be 104.9 ± 0.88%. On to `CCCCC[C@H](O)/C=C/[C@H]1[C@H](O)CC(=O)[C@@H]1CCCCCCC(=O)O` [Prostaglandin E1], for which the cell viability is 105.7 ± 0.69%. As for `CN(C)CCC(c1ccc(Cl)cc1)c1ccccn1` (stereo not given) [Chlorpheniramine], the figure is 109 ± 2.8%. For the compound `COc1ccc(CN2CCN(C(c3ccc(F)cc3)c3ccc(F)cc3)CC2)c(OC)c1OC`, the cell viability was found to be 69.3 ± 8.6%. In the case of `CN1CCC(=C2c3ccccc3C=Cc3ccccc32)CC1` [Cyproheptadine] it was 103.33 ± 0.068%. In the case of `CC[C@@H]1C(=O)OC[C@@H]1Cc1cncn1C` it was 101 ± 0.86%; in that of `OCCN1C[C@H](O)[C@@H](O)[C@H](O)[C@H]1CO`, 123 ± 2.4%; in that of `COc1cc(OC)c(C(=O)CCCN2CCCC2)c(OC)c1` [Buflomedil HCl], 105 ± 2.7%. Take `CN1C2CCCC1CC(NC(=O)c1nn(C)c3ccccc13)C2` (stereo not given): the cell viability was found to be 108 ± 0.83%. As for `CC[C@@]1(O)C(=O)OCc2c1cc1n(c2=O)Cc2cc3c(CN(C)C)c(O)ccc3nc2-1`, the figure is 24.1 ± 2%; as for `O=C1c2c(O)cc(O)cc2O[C@H](c2ccc(O)c(O)c2)[C@H]1O`, 90.7 ± 4.5%; as for `Cc1cccc(Nc2ccncc2S(=O)(=O)NC(=O)NC(C)C)c1`, 124 ± 2.1%. In the case of `CC(C)c1ccc2oc3nc(N)c(C(=O)O)cc3c(=O)c2c1` it was 107 ± 1.8%. As for `COc1ccc(-c2cc(=O)c3c(OC)c(OC)c(OC)c(OC)c3o2)cc1OC` [Nobiletin], the figure is 104.9 ± 0.98%; as for `CC(Cc1ccccc1)(NC(=O)CN)c1ccccc1` (racemic), 93.1 ± 3.1%.

On to `CCN1CCC[C@H]1CNC(=O)c1c(O)c(Cl)cc(Cl)c1OC` [Raclopride], for which the cell viability stood at 99.9 ± 6.5%. In the case of `CNCC[C@H](Oc1cccc2ccccc12)c1cccs1` it was 101 ± 4.5%; in that of `Cc1ncc([N+](=O)[O-])n1CC(O)CCl` (stereo not given), 91.08 ± 0.44%; in that of `COc1ccccc1N1CCN(CCCNc2cc(=O)n(C)c(=O)n2C)CC1`, 109 ± 1.7%.

As for `CN(CCO)CC(O)Cn1cnc2c1c(=O)n(C)c(=O)n2C` (stereo not given), the cell viability was found to be 104.3 ± 0.69%. On to `CNS(=O)(=O)Cc1ccc2[nH]cc(CCN(C)C)c2c1`, for which the cell viability is 101 ± 1.5%. In the case of `CN1CCN(CCCN2c3ccccc3Sc3ccc(Cl)cc32)CC1` it was 95.9 ± 7%. With `O=C1[C@H](CC[C@H](O)c2ccc(F)cc2)[C@@H](c2ccc(O)cc2)N1c1ccc(F)cc1`, the cell viability was determined as 99.1 ± 2.4%. As for `O=C(O)CCc1nc(-c2ccccc2)c(-c2ccccc2)o1`, the figure is 129 ± 2.2%; as for `O=C1CC2(CCCC2)CC(=O)N1CCNCC1COc2ccccc2O1` (stereo not given), 110.4 ± 0.75%. In the case of `O=C1c2cccc3c2[C@H](CCC3)CN1[C@@H]1CN2CCC1CC2` it was 84.3 ± 1.7%; in that of `Clc1cccc(Cl)c1NC1=NCCN1`, 108 ± 2.8%. In the case of `N[C@@H](C(=O)N[C@@H]1C(=O)N2C(C(=O)O)=C(CSc3cn[nH]n3)CS[C@H]12)c1ccc(O)cc1` it was 105 ± 2.1%. Regarding `CC(C(=O)O)c1ccc(CC2CCCC2=O)cc1` (stereo not given), the cell viability was 99.3 ± 2.7%. As to `CC1(C)C[C@@H]1C(=O)N/C(=C\CCCCSC[C@H](N)C(=O)O)C(=O)O`, the cell viability stood at 129 ± 3.1%. For the compound `Cc1ccc(O)c([C@H](CCN(C(C)C)C(C)C)c2ccccc2)c1`, the cell viability came out at 103.8 ± 0.47%. As for `CC(C)OC(=O)CCC/C=C\C[C@@H]1[C@@H](CC[C@@H](O)CCc2ccccc2)[C@H](O)C[C@@H]1O`, the cell viability turned out to be 106 ± 4.2%. In the case of `C[C@@H]1O[C@@H](OC[C@H]2O[C@@H](Oc3c(-c4ccc(O)c(O)c4)oc4cc(O)cc(O)c4c3=O)[C@H](O)[C@@H](O)[C@@H]2O)[C@H](O)[C@H](O)[C@H]1O` it was 91.89 ± 0.76%; in that of `CC(C)[C@H](N)C(=O)OCCOCn1cnc2c(=O)nc(N)[nH]c21`, 103 ± 1.8%.

Consider `CN1C(C(=O)Nc2ccccn2)=C(O)c2ccccc2S1(=O)=O` [Piroxicam], for which the cell viability was determined as 103 ± 3.7%.

As to `CN(C)CCN(Cc1ccccc1)c1ccccn1`, the cell viability worked out at 96.4 ± 2.6%. As for `C[C@@H]1CN(CCCn2c3ccccc3c3ccccc32)C[C@H](C)N1` [Rimcazole], the figure is 109 ± 1.3%; as for `C=C1/C(=C\C=C2/CCC[C@]3(C)[C@@H]([C@H](C)/C=C/[C@@H](O)C4CC4)CC[C@@H]23)C[C@@H](O)C[C@@H]1O`, 100 ± 1.4%.

On to `COc1ccccc1OCCNCC(O)COc1cccc2[nH]c3ccccc3c12` (stereo not given) [Carvedilol], for which the cell viability was 105 ± 2.2%.

As for `O=C1CC[C@@H](C(=O)N2CSC[C@H]2C(=O)O)N1`, the cell viability worked out at 99.4 ± 1.6%.
